# Experimental data reported in PubChem BioAssay (Tox21).
# Results filed as inconclusive are left out. Entries that show only a call come without a potency. A number with no mark means an inactive call. Activity calls are given as the source filed them. The call rests on the fitted dose curve.
# Experiment: p53 small molecule agonists, cell-based qHTS assay with rat liver microsomes: qHTS cell viability counter screen (AID 1963580); further: nearly all actives have a fitted effect of over 45% in size
# Settings: p53RE-bla HCT-116 + rat microsomes, ATP viability, 16 h; series mostly up to 66 µM; activity change, negative = cytotoxicity: at the top concentration
# Text: National Center for Advancing Translational Sciences [NCATS]
# Division of Preclinical Innovation [DPI]
# U.S. Environmental Protection Agency [EPA]
# National Institutes of Environmental Health Sciences [NIEHS]
# National Toxicology Program [NTP]
# U.S. Food and Drug Administration [FDA]
# p53, a tumor suppressor protein, is activated following cellular insult, including DNA damage and other cellular stresses. The activation of p53 regulates cell fate by inducing DNA repair, cell cycle arrest, apoptosis, or cellular senescence. The activation of p53, therefore, is a good indicator of DNA damage and other cellular stresses. The CellSensor p53RE-bla HCT-116 cell line contains a stably integrated beta-lactamase reporter gene under control of the p53 response elements. The activation of the reporter gene under culture conditions can be detected by fluorescence intensity. This cell line was used to screen the Tox21 10K compound library in the condition of presence of rat liver microsomes and to identify agonists that activate the p53 signaling pathway after in vitro metabolic activation (Ooka et al., Archive of Toxicology 96:1975-1987, 2022). The cytotoxicity of the Tox21 compound library against the p53 RE-bla HCT-116 cell line was tested in parallel by measuring the intra cellular ATP content in the same wells.
# Tox21 Assay Protocol Summary:
# The p53RE-bla cells were dispensed at 4,000cells/3ul/well in 1536-well black-clear bottom plates. After the assay plates were incubated at 37 C, 5% CO2 incubator for 5 hours, 23 nL of compounds dissolved in DMSO, positive controls or DMSO only was transferred to the assay plate. Following compound addition, 3 uL of rat liver microsomes (Molecular Toxicology, Boone, NC) at final concentration of 0.5 mg/mL and 1uL of B-Nicotinamide adenine dinucleotide 2'-phosphate (NADPH) at final concentration of 0.5 mg/mL were transferred to the assay plate. The plates were incubated at 37 C for 16 hours. 1 uL of LiveBLAzer detection mixture was added to each well and the plates were incubated at room temperature in the dark for 2 h. Fluorescence intensity at 460 and 530 nm emission and 405 nm excitation were measured by an Envision plate reader. For cell viability readout that measures cytotoxicity, 4 ul/well of CellTiter-Glo reagent was added into the assay plates using a Flying Reagent Dispenser. After 30 min incubation at room temperature, the luminescence intensity in the plates was measured using a ViewLux plate reader.
Compound,Potency,"activity change, negative = cytotoxicity [%]"
CC(=O)O[C@]1(C(C)=O)CC[C@H]2[C@@H]3C[C@H](C)C4=CC(=O)CC[C@]4(C)[C@H]3CC[C@@]21C,inactive,
Oc1ccc(O)cc1,inactive,
COc1cc(C=O)ccc1O,inactive,
Cc1ccc(C(C)C)c(O)c1,inactive,
CNC(=O)Oc1ccc2c(c1)[C@]1(C)CCN(C)[C@@H]1N2C,inactive,
C=C(C)OC(C)=O,inactive,
CCCCN(CCCC)CCCC,inactive,
NC(=O)c1cccnc1,inactive,
CC(=O)c1nccs1,inactive,
Cc1ccc(C(=O)O)o1,inactive,
Cn1c(=O)c2[nH]cnc2n(C)c1=O,inactive,
Nc1ccc(S(=O)(=O)c2ccc(N)cc2)cc1,inactive,
CCCCCCCCCCCCCC(=O)O,inactive,
C[Si](O[Si](C)(C)C)O[Si](C)(C)C,inactive,
CC(C)=CCCC(C)CCO (stereo not given),inactive,
CC(=O)CC/C=C(\C)CCC=C(C)C,,18.4
C/C=C1/CC2C=CC1C2 (stereo not given),inactive,
CNNCc1ccc(C(=O)NC(C)C)cc1,inactive,
F[B-](F)(F)F,inactive,
C[C@]12CCC(=O)C=C1CC[C@@H]1[C@@H]2C(=O)C[C@@]2(C)[C@H]1CC[C@]2(O)C(=O)CO,inactive,

Compound,Potency,"activity change, negative = cytotoxicity [%]"
CCCCCCCCCCC(CO)CCCCCCCC (stereo not given),inactive,
CN(C)C=O,inactive,
O=Cc1ccccc1O,inactive,
COc1ccc(CN(CCN(C)C)c2ccccn2)cc1,inactive,
CCCCOC(=O)CC(CC(=O)OCCCC)(OC(C)=O)C(=O)OCCCC,inactive,
CC1=C(/C=C/C(C)=C/C=C/C(C)=C/C(=O)O)C(C)(C)CCC1,inactive,
Cc1ccc(N)c(S(=O)(=O)O)c1,inactive,
Cc1cccc(O)c1C,inactive,
CCCCCC/C=C/CCCCCCCC(=O)O,,-1.17
CN(C)Cc1cc(CN(C)C)c(O)c(CN(C)C)c1,inactive,
OCCc1ccccc1,inactive,
C=CC(=O)OCCCCCCCC(C)C,,0.124
Cc1ccc2c(c1)C(=O)OC2=O,inactive,
c1ccc2scnc2c1,inactive,
OC[C@@H](O)[C@@H](O)[C@H](O)[C@H](O)CO,inactive,
CC(=O)Nc1cccc(O)c1,inactive,
Brc1nc2ccccc2s1,inactive,
CCCCCNCCCCC,inactive,
c1cc(-c2ccncc2)ccn1,inactive,
N=C(N)c1ccc(OCCCCCOc2ccc(C(=N)N)cc2)cc1,inactive,
